Set-up in all cases: scale not given: direction of the effect not stated beside the values
The target of assay [1] is Protein translocase subunit SecA (Escherichia coli (strain K12)) (UniProt P10408). As to the kind of experiment: Assay to Identify E. coli SecA ATPase Inhibitors. It counts as functional. As to conditions: 30 µM.
In assay [2] the target is T1, Ubiquitin-activating enzyme e1, putative (Leishmania donovani (strain BPK282A1)) (UniProt E9BSI1).
T1 sequence (whole entry): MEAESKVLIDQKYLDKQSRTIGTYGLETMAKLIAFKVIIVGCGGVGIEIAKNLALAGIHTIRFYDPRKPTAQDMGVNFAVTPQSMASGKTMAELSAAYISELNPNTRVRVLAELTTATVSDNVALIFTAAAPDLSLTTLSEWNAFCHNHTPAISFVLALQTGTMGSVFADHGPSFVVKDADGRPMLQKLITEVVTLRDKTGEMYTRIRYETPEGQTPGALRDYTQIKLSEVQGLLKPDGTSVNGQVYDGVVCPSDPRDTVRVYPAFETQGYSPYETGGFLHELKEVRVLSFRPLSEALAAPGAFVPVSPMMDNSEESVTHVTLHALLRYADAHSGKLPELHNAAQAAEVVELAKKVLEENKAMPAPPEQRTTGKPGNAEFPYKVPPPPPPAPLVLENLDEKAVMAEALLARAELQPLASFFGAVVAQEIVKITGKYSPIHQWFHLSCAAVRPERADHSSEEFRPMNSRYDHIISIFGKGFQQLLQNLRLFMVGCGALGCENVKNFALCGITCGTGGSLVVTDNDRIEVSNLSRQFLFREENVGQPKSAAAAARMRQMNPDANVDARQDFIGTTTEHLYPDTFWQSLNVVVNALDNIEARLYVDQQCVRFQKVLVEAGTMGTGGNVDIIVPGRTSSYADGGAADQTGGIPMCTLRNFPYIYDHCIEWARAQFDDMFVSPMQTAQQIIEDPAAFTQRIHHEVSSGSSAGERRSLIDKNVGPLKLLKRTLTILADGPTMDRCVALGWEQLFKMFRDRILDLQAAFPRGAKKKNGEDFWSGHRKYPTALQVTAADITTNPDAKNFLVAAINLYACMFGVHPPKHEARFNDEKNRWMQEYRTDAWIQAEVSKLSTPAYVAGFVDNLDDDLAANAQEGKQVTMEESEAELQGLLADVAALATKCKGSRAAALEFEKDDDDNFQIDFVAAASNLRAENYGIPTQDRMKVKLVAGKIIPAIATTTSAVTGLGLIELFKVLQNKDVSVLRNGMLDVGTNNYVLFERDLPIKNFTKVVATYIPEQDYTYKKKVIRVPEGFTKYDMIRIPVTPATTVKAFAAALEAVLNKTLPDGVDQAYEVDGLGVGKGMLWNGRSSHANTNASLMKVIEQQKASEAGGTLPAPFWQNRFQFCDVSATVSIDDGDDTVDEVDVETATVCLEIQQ
As to the kind of experiment: Leishmania donovani Ubiquitin Activating Enzyme (LdE1). It counts as functional. The note with it: 30 µM.

The target of assay [3] is AMP-activated protein kinase, AMPK (Homo sapiens) (UniProt P54646+O43741+P54619+Q9UGJ0+Q9Y478+Q13131+Q9UGI9). As to the kind of experiment: AMP-dependent Kinase enzyme assay. An in vitro enzyme assay that detects ADP turnover that is directly proportional to AMPK activity. This uses naive AMPK that is activated during the assay with MK-8722. It counts as functional. As to conditions: 30 µM.

Assay [4] has as its target Sialic acid-binding Ig-like lectin 9 (Homo sapiens) (UniProt Q9Y336). As to the kind of experiment: Hs-Siglec9 ALPHAscreen SOP 20170721. As to conditions: 10 µM.
A further assay deals with Trypanosoma cruzi. Kind of assay: Trypanosoma cruzi phosphomannomutase and mannose-1-phosphate guanylyltransferase assay. It counts as functional. The note with it: 10 µM.
In assay [5] the target is T2, Arginase-2, mitochondrial (Homo sapiens) (UniProt P78540).
T2 sequence (whole entry): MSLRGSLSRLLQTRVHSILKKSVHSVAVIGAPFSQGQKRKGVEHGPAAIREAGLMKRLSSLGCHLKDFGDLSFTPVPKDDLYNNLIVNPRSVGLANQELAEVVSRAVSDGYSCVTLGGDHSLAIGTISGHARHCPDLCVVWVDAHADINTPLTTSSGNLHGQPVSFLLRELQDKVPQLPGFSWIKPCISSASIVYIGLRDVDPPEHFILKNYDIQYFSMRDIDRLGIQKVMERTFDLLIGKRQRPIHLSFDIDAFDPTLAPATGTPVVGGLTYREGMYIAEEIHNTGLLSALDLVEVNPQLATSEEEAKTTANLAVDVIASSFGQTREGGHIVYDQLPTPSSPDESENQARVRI
As to the kind of experiment: in vitro enzyme assay to detect the production of urea directly proportional to the activity of Arginase II. Further: in the data most compounds retested in dose-response had high values. The note with it: 33.3 µM. The assay is classed as functional.

In assay [6] the target is T3, Proteasome subunit beta (Trypanosoma cruzi) (UniProt O96673).
T3 sequence (whole entry): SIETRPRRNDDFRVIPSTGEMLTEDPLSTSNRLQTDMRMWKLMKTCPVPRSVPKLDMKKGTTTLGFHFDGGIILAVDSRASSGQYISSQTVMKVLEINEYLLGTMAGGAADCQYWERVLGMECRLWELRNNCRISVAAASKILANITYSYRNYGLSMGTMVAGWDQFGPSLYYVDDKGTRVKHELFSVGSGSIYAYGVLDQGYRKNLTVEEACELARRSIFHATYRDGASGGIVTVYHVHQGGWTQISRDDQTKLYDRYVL
Kind of assay: Trypanosoma cruzi proteasome chymotrypsin-like activity (TcProtChymo) assay. Further: in the data most compounds retested in dose-response had high values. The assay is classed as functional. The note with it: 9.37 µM.

The species entered for a further assay is Homo sapiens. As to the kind of experiment: To identify inhibition of the IFN signalling (Jak-Stat) pathway via expression of an eGFP reporter gene under the control of an IFN-stimulated response element (ISRE) containing MxA promoter. The assay is classed as functional. As to conditions: 30 µM.
For assay [7], the target named is T4, Tyrosyl-tRNA synthetase, putative (Trypanosoma cruzi (strain CL Brener)) (UniProt Q4DSP6).
T4 sequence (whole entry): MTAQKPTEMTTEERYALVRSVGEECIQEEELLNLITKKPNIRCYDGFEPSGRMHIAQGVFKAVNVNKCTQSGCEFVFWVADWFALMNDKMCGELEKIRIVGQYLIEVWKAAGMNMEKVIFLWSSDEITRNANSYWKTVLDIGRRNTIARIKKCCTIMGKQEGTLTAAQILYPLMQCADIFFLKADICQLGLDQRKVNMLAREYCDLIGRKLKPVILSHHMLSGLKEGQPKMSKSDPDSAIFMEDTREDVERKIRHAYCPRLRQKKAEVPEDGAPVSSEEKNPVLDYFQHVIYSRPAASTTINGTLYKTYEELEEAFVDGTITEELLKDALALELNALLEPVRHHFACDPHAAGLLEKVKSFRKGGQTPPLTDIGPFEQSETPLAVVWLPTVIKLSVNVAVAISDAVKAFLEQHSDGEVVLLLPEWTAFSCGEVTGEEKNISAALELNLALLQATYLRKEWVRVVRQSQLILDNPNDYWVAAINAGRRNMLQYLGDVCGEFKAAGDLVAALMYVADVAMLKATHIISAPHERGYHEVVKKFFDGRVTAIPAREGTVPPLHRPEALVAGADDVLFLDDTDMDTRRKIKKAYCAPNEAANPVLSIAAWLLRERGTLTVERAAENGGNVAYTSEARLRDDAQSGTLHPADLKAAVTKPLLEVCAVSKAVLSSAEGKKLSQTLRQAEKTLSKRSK
Kind of assay: Trypanosoma cruzi tyrosyl tRNA synthetase (TcYRS) _High Tyrosine SOP. Further: in the data most compounds retested in dose-response had high values. It counts as functional. As to conditions: 30 µM.

Assay [8] has as its target T4, Tyrosyl-tRNA synthetase, putative (Trypanosoma cruzi (strain CL Brener)). As to the kind of experiment: Trypanosoma cruzi tyrosyl tRNA synthetase (TcYRS) SOP. The assay is classed as functional. As to conditions: 30 µM.
Assay [9] has as its target Chromo domain-containing protein 1 (Saccharomyces cerevisiae (strain ATCC 204508 / S288c) (Baker's yeast)) (UniProt P32657). As to the kind of experiment: ScCHD-1 Enzyme Inhibition Assay. Further: in the data most compounds retested in dose-response had high values. It counts as functional. The note with it: 30 µM.

For some of these results: Results with a measured potency or affinity are listed apart.

Chain of Protein translocase subunit SecA (Escherichia coli (strain K12)) (P10408 whole entry): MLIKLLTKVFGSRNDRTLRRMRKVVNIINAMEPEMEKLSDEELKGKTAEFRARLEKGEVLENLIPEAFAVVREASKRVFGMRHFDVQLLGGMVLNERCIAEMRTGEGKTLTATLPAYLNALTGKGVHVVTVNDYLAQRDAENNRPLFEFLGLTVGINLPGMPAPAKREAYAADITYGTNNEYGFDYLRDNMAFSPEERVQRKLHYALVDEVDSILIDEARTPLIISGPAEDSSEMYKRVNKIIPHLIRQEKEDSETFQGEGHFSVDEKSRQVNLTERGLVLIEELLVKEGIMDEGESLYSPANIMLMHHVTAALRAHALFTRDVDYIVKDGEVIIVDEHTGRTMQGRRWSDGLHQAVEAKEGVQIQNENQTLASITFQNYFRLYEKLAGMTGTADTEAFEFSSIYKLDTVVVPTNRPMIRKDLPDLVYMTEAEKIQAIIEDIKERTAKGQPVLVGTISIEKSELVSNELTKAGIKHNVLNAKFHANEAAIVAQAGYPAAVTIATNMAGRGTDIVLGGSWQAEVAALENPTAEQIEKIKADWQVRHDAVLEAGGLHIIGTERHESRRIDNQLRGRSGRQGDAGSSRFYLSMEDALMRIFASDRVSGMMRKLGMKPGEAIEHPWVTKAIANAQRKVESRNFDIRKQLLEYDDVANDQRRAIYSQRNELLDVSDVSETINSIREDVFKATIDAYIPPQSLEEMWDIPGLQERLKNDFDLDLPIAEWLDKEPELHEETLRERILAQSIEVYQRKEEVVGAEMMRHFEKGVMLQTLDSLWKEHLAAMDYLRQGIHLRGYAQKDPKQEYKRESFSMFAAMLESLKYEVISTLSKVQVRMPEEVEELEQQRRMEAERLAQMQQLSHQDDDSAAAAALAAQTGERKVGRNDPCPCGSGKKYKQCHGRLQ
Chain of Chromo domain-containing protein 1 (Saccharomyces cerevisiae (strain ATCC 204508 / S288c) (Baker's yeast)) (P32657 whole entry, the tested form may be a part): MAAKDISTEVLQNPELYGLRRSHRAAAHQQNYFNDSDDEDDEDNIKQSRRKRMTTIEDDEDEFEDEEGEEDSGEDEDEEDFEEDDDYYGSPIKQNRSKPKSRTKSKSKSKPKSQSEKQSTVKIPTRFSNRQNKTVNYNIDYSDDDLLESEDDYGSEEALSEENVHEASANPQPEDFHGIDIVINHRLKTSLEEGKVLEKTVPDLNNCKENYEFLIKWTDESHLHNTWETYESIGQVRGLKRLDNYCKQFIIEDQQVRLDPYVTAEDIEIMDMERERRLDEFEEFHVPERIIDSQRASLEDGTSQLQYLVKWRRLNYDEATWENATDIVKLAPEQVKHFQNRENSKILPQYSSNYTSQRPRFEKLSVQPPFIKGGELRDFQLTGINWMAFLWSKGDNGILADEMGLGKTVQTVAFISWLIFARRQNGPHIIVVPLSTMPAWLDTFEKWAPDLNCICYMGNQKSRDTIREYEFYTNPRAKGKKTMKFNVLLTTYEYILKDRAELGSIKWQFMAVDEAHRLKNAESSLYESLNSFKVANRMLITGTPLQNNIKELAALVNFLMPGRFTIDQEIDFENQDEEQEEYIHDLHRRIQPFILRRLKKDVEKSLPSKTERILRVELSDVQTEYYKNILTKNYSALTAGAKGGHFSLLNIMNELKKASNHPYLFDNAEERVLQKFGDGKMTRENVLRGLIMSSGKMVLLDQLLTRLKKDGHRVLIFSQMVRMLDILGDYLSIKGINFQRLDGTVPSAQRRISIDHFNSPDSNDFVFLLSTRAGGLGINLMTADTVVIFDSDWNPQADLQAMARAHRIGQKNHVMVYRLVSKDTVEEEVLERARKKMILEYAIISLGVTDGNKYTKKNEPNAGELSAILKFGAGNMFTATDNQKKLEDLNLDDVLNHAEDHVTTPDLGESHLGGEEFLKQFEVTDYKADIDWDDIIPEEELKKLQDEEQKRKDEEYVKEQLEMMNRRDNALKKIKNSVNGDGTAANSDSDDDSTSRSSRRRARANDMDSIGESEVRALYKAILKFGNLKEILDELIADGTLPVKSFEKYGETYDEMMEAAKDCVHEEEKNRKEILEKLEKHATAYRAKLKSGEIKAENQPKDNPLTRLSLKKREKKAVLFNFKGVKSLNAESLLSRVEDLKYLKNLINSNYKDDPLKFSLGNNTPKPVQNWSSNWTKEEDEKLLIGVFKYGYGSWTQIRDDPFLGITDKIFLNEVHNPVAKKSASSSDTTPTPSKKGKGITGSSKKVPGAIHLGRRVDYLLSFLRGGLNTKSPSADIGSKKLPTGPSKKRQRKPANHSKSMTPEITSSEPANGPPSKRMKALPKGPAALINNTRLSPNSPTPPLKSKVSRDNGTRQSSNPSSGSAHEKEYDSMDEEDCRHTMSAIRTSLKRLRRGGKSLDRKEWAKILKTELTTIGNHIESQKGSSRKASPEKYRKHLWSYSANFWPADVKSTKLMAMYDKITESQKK
Chain of Sialic acid-binding Ig-like lectin 9 (Homo sapiens) (Q9Y336 whole entry): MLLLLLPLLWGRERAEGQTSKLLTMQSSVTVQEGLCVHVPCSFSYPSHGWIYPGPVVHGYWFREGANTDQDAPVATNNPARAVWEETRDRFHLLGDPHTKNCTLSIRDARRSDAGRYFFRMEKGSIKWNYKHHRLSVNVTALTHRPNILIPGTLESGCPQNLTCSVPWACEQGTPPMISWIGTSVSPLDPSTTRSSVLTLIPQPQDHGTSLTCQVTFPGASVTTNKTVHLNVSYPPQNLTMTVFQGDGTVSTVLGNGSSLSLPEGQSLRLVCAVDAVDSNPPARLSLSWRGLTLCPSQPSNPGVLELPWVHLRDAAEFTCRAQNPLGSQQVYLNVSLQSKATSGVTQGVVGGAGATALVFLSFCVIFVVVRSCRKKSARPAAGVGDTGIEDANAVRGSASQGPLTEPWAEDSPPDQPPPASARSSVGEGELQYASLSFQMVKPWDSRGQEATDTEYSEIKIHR

As to `CN(Cc1cnn(C)c1)C(=O)NCc1csc(Br)c1`, the Percent Effect in [1] was -1.72%; in [2], 16.2%; in [3], 10.9%; in [4], -2.71%; in the assay on Trypanosoma cruzi, -8.08%; in assay [5], 2.77%. The Percent Effect in assay [6] is 14.7%; in the assay listed under Homo sapiens it was 17.1%; in assay [7], -3.96%; in assay [8], -1.22%; in assay [9] it was -6.6%.

`Cc1ccc(CC(=O)NCCCNS(C)(=O)=O)cc1`: the Percent Effect was -0.957% in assay [1]; 13.9% in assay [2]; 3.16% in assay [3]; 0.198% in [4]; -2.56% with Trypanosoma cruzi; -1.94% in [5]. In addition, the Percent Effect in [6] is 14.8%; in the assay listed under Homo sapiens, -1.21%; in assay [7], 6.25%; in assay [8] it was 15.2%; in [9], -16.2%.

As to `O=C(c1ccc[nH]1)N1CCn2cc(Cn3cncn3)nc2C1`, the Percent Effect in assay [1] is -0.971%; in assay [2] it was 2.67%; in [3], 2.39%; in assay [4], -2.2%; in the assay on Trypanosoma cruzi, -3.94%; in assay [5] it was 3.03%. The Percent Effect in assay [6] is 11.2%; in the assay filed under Homo sapiens, 13.4%; in [7] it was 3.19%; in [8], -1.28%; in [9], -3.1%.

In the case of `N#Cc1ccc(N2CCN(C(=O)c3cc(C4CC4)[nH]n3)CC2)c(F)c1`, the Percent Effect in [1] was -6.31%; in [2] it was 8.11%; in assay [3], -4.12%; in assay [4] it was 19.3%; with Trypanosoma cruzi, 5.29%; in [5], -4.99%. Besides, the Percent Effect was -0.179% in assay [6]; 7.83% in the assay listed under Homo sapiens; 4.95% in assay [7]; 23.2% in assay [8]; -7.65% in assay [9].

`CN(C)CC1CN(Cc2cccc(C(=O)N(C)C)c2)CCO1` (stereo unspecified): the Percent Effect in assay [1] is -4.12%; in [2], 20.8%; in assay [3], -4.76%; in assay [4], -4.42%; with Trypanosoma cruzi, -0.562%; in [5], 3.56%. Further, the Percent Effect was 14.7% in assay [6]; 20.8% in the assay filed under Homo sapiens; 10.7% in assay [7]; 14.6% in assay [8]; -5.94% in assay [9].

`O=C(C1CCOC1)N1C[C@H]2CN(Cc3nccs3)C[C@H]2C1` (stereo partly specified): the Percent Effect is -7.06% in assay [1]; 5.41% in assay [2]; 2.27% in assay [3]; -7.15% in [4]; -3.81% in the assay on Trypanosoma cruzi; -6.69% in [5]. Further, the Percent Effect is 15.7% in assay [6]; -4.44% in the assay filed under Homo sapiens; 0% in [7]; 2.56% in assay [8]; -2.08% in assay [9].

For `O=C(Cc1ccc(O)c(Cl)c1)N1CCCCC1CCn1cccn1` (stereo unspecified), the Percent Effect is -3.9% in [1]; 13.5% in [2]; 1.21% in assay [3]; 26.9% in assay [4]; 3.09% with Trypanosoma cruzi; 0.476% in [5]. For the same compound, the Percent Effect in assay [6] was 10.9%; in the assay listed under Homo sapiens, 0.632%; in assay [7], 3.7%; in [8], 19.5%; in assay [9], -5.17%.

With `Cc1ccc(CN2Cc3c(C(=O)N(C)C)nn(C)c3C2)s1`, the Percent Effect was -0.916% in [1]; -19.2% in assay [2]; -24.4% in [3]; 6.15% in assay [4]; 6.75% with Trypanosoma cruzi; -1.2% in assay [5]. For the same compound, the Percent Effect in assay [6] is 7.79%; in the assay listed under Homo sapiens, -12.5%; in assay [7] it was 3.12%; in assay [8], 11.1%; in [9], -3.35%.

With `Cc1ncc(CNC(=O)CCOc2ccccc2)c(C2CCCN2C)n1` (stereo unspecified), the Percent Effect in [1] is -0.839%; in [2], -1.35%; in assay [3], 18.7%; in assay [4], 7.48%; in the assay on Trypanosoma cruzi, -6.32%; in assay [5], 3.02%. Further, the Percent Effect is 6.08% in assay [6]; 12.3% in the assay filed under Homo sapiens; 1.07% in [7]; 1.3% in assay [8]; -1.9% in assay [9].

For the compound `O=C(Nc1ccccc1)C1CN(CC2CC2)CC12CCOCC2` (stereo unspecified), the Percent Effect in [1] is -1.55%; in [2], 5.33%; in [3] it was 7.28%; in assay [4] it was -3.04%; with Trypanosoma cruzi it was -0.579%; in [5] it was -8.42%. For the same compound, the Percent Effect is 10.4% in assay [6]; -0.536% in the assay listed under Homo sapiens; -3.12% in assay [7]; -10% in assay [8]; -4.82% in assay [9].

Consider `Cc1ccc(CNC(C)c2ccc3[nH]c(=O)[nH]c3c2)s1` (stereo unspecified), for which the Percent Effect in assay [1] is -3.59%; in assay [2] it was 13.5%; in assay [3] it was -7.56%; in assay [4], 14%; with Trypanosoma cruzi it was 5%; in [5], -5.61%. Moreover, the Percent Effect is -0.721% in assay [6]; 14.9% in the assay filed under Homo sapiens; 2.46% in [7]; 11.1% in [8]; -6.23% in assay [9].

(Values after ChEMBL document CHEMBL3988442, “University of Dundee, Small-Polar-MMV Screening Library” (2021).)
